Screening data (PubChem)
HADH2 inh: qHTS Assay for Inhibitors of HADH2 (Hydroxyacyl-Coenzyme A Dehydrogenase, Type II); AID 886, 2007; Potency, µM (series often up to 57.1 µM), without a hit: at the top dose activity change, negative = inhibition, most hits filed as inhibitors; 3-hydroxyacyl-CoA dehydrogenase type-2 (Homo sapiens), Q99714; recombinant HADH2, NADH fluorescence, beta-hydroxybutyryl-CoA; hit rate 3.4% among 73,000; note: potency is the fitted concentration of half-maximal effect; % is set by controls: 0 for no effect and ±100 for the full control effect; nearly all actives have a fitted effect of over 60% in size
Target sequence (Q99714 whole entry, looked up, one chain of several): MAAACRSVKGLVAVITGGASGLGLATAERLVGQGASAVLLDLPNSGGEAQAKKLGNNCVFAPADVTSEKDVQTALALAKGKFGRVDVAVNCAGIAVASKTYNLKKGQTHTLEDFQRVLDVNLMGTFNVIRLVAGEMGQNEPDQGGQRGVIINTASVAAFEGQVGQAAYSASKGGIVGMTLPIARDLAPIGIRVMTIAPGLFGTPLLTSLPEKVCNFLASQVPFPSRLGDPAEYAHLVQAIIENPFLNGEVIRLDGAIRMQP
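NADH fluorescence (ex 360/em 450 nm) read every 30 s for 4 min; activity taken as last-minus-first time point difference. Enzyme 20 nM, NAD+ 1 mM, beta-hydroxybutyryl-CoA 90 uM, pH 9.0 Tris buffer.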
CRE Fsk mod: Cell signaling CRE-BLA (Fsk stim). CHO CRE-bla reporter (cAMP response element driving beta-lactamase), forskolin EC10, beta-lactamase ratio. Potency, µM (doses to about 38.2 µM), for the others: at the highest dose activity change, negative = inhibition, usual class: activators. hit rate 2.5% among 71,000; active = well fitted activation curve with a large enough effect in the signal ratio, with a control signal flat, not every such curve was filed as active; inconclusive = small, poorly fitted or top-dose-only effect, or effect the other way, or a change in a side signal; the % refers to the signal ratio; note: potency is the fitted concentration of half-maximal effect; % of control where 0% means no effect
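Forskolin analogue NKH 477 at EC10 stimulated CRE-driven beta-lactamase in CHO cells alongside compound dilution series. Beta-lactamase was measured with CCF4, excitation 405 nm, emission ratio 460/530 nm.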
A350 fluor: qHTS Assay for Spectroscopic Profiling in A350 Spectral Region. Compound autofluorescence, 340/450 nm, Alexa 350 dye-equivalents; active compounds read high. max dye-equivalent concentration, M. hit rate 11% among 59,000. AID 590, 2007; in the data active = max dye-equivalent concentration above about 10 nM; inconclusive = mostly about 1.1 nM to 9.6 nM
AID923: qHTS Assay for Allosteric/Competitive Inhibitors of Caspase-1: Spectroscopic Profiling in AFC Spectral Region | hit rate 1.1% among 75,000 | Potency, µM (highest dose often 57.5 µM), inactives show top-dose fluorescence increase, most hits filed as activators | AID 923, 2007 | compound fluorescence, AFC spectral region (405/520 nm); note: potency is the fitted concentration of half-maximal effect; 0% is about no effect
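Baseline compound fluorescence (AFC region, 405 nm ex/520 nm em) taken from the intercept of kinetic reads with 50 nM caspase-1 and 5 uM Ac-WEHD-AFC; normalized to an on-plate AFC standard curve; compounds titrated up to 57 uM.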
4-MU autofl: qHTS Assay for Spectroscopic Profiling in 4-MU Spectral Region | hit rate 11% among 59,000 | AID 589, 2007 | compound autofluorescence, 340/450 nm, 4-MU equivalents; active compounds read high | max dye-equivalent concentration, M; in the data active = max dye-equivalent concentration above about 10 nM; inconclusive = mostly about 1.1 nM to 9.6 nM
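Compounds in 100 mM Tris, pH 8.0, incubated 15 min at room temperature, then fluorescence read at 340 nm excitation/450 nm emission. Signal converted to 4-MU dye-equivalent concentration using an on-plate six-point 4-MU standard curve.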
HSD17B inh: qHTS Assay for Inhibitors of HSD17B4, hydroxysteroid (17-beta) dehydrogenase 4; recombinant HSD17B10, NADH fluorescence kinetic; Potency, µM (series often up to 57.1 µM), for the others: top-dose activity change, negative = inhibition, usual class: inhibitors; 3-hydroxyacyl-CoA dehydrogenase type-2 (Homo sapiens), Q99714; AID 893, 2007; hit rate 7.6% among 75,000;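 note: the protocol describes HADH2 (HSD17B10) and not the HSD17B4 of the title; potency is the fitted concentration of half-maximal effect; % is set by controls: 0 for no effect and ±100 for the full control effect; nearly all actives have a fitted effect of over 70% in size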
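His-tagged E. coli-expressed HADH2 at 20 nM in 100 mM Tris-HCl pH 9.0 with 0.01 % Tween-20, preincubated 15 min with compound at room temperature. Reaction with 1 mM NAD+ and 90 uM beta-hydroxybutyryl coenzyme A; NADH fluorescence (360/450 nm) read kinetically over 4 min, last minus first point.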
The depositor's hits bear a star; i = inactive; ? = inconclusive; · = no result shown; [ ] = remark or other dose. An excerpt weighted towards active compounds, which were near 14% of everything screened. Unless noted, calls come from the whole dose curve; as a rule, active = well fitted curve in the direction sought with a large enough effect; inconclusive = small, poorly fitted or top-dose-only effect, or another doubt; inactive = no such curve, though single readings can be large; an effect the other way counts as inactive or inconclusive.

SMILES	HADH2 inh	CRE Fsk mod	A350 fluor	AID923	4-MU autofl	HSD17B inh
CN1CCN(c2nc(Nc3cccc(C(F)(F)F)c3)nc(N3CCOCC3)n2)CC1	-9%	1%	i	1%	i	5%
CCOc1cc2[nH]c(=O)n(CCC(=O)NCCc3ccccc3)c(=O)c2cc1OCC	0%	?	1.5e-08M*	0%	1.4e-08M*	?
CC(C)NC(=O)N1CCCC2(CCN(C(=O)c3ccncc3)CC2)C1	5%	-4%	i	1%	i	1%
Cc1cc(/C=N/n2cnnc2)c(C)n1-c1cc(Cl)ccc1Cl	?	2µM*	·	2%	·	-12%
CCOC(=O)CSc1nc(NCc2ccco2)c2ccccc2n1	-7%	4%	i	-1%	i	-2%
CN1CCN(c2nc(-c3cccs3)cc(C(F)(F)F)n2)CC1	3%	6%	1.2e-08M*	0%	1.2e-08M*	-2%
C[C@@]12CCC(=O)C=C1C=CC1C2CC[C@]2(C)C1CC[C@@]21CCC(=O)O1 (some centres undefined)	·	·	·	7%	·	-1%
COc1cc(S(=O)(=O)N2CCN(Cc3ccccc3)CC2)ccc1Br	-3%	-18%	i	1%	i	-1%
COC(=O)CN(C)C1CC(=O)N(c2ccc(Cl)cc2)C1=O (centres undefined)	71%	?	2.3e-08M*	5%	1.1e-08M*	-12%
O=C(Cn1nnc(-c2ccc3c(c2)OCO3)n1)N1CCOCC1	-5%	-3%	i	2%	i	7%
O=c1[nH]c2ccc(S(=O)(=O)N3CCN(Cc4ccccc4)CC3)cc2[nH]c1=O	-28%	?	i	1%	i	32µM*
CC(C)Oc1ccc(C(=O)Nc2ccc(N3CCCC3)cc2)cc1	3.2µM*	?	·	-1%	·	?
CCOC(=O)c1nn(-c2ccccc2)c(=O)c2c(N)scc12	?	14%	i	4%	i	32µM*
CC(=O)c1cc2c(=O)c3cc(C)ccc3oc2nc1C	14%	19%	2.7e-08M*	-1%	2.5e-08M*	?
CC1=CC(C)(C)Nc2ccccc21	?	-5%	·	3%	·	32µM*
CC(=O)N1CCN(C(C)=O)C1c1ccccc1	3%[11.4 µM]	?	·	0%	·	-1%
COCCn1nnnc1C(c1cc2ccc(OC)cc2[nH]c1=O)N1CCN(C2CCCCC2)CC1 (centres undefined)	-3%	-3%	1e-08M*	0%	?	-17%
Cc1ccc(-c2nc(CS(=O)CC(=O)NCCCN3CC(C)CC(C)C3)c(C)o2)cc1 (centres undefined)	6%	-4%	·	-2%	·	1%
CC1(C)CC(=O)c2c(nc3ccccc3c2N)C1	25µM*	29%	5.9e-07M*	-2%	5.4e-07M*	25µM*
COc1ccc(OC)c(-c2cc(C(=O)NCc3cccs3)no2)c1	?	?	1.3e-08M*	-1%	2.1e-08M*	?
COc1ccc2cnn(Cc3ccccc3)c(=O)c2c1OC	4%	?	?	-1%	i	25µM*
COc1ccc(CCNc2oc(-c3ccc(OC)c(OC)c3)nc2C#N)cc1	32µM*	?	3e-08M*	0%	1.3e-08M*	25µM*
CC1=Nc2ncnn2C(c2ccccc2)/C1=N\O (centres undefined)	-13%	?	1.6e-08M*	3%	1.4e-08M*	-12%
COCCN1CC(O)=C(c2nc3ccccc3c(=O)[nH]2)C1=N	35%	?	?	1%	1e-08M*	25µM*
Clc1ccccc1CSc1nnc(-c2cccnc2)n1Cc1ccco1	0%	-9%	6.7e-08M*	0%	6.3e-08M*	-2%
SMILES	HADH2 inh	CRE Fsk mod	A350 fluor	AID923	4-MU autofl	HSD17B inh
CCOC(=O)c1ccccc1Nc1cc(C)nc2nc(C)nn12	-9%	13µM*	·	0%	·	-6%
Cc1ccc(-n2nc(C)c3cc(C(=O)O)sc32)cc1	-25%	?	·	-1%	·	17%
Cc1ccc2[nH]c(=O)c3cc(C(=O)N(C)Cc4ccco4)sc3c2c1	?	10µM*	·	2%	·	32µM*
CCN(C(=O)c1cn(C)c(=O)c2cc(OC)c(OC)cc12)c1cc(C)ccc1C	-3%	?	i	-1%	i	-30%
C[N+]1(CCC[N+]2(C)C[C@H]3[C@H](C2)[C@H]2C=C[C@@H]3CC2)CCOCC1 (some centres undefined)	-3%[11.4 µM]	-1%[7.6 µM]	i	-5%[11.5 µM]	i	3%[11.4 µM]
CCn1c2ccccc2c2cc(C3C(C#N)=C(C)NC(C)=C3C#N)ccc21	?	?	3.9e-07M*	10%	3.2e-07M*	25µM*
CC[C@@H]1OC(=O)[C@@H](C)[C@H](O[C@@H]2C[C@@](C)(OC)[C@@H](O)[C@H](C)O2)[C@H](C)[C@H](O[C@@H]2O[C@@H](C)C[C@@H](N(C)C)[C@H]2O)[C@@](C)(O)C[C@H](C)C(=O)[C@@H](C)[C@H](O)[C@@]1(C)O	-3%	?	i	·	i	·
C#CC(C)OC(=O)c1nnc2c3ccccc3n(COC)c2n1 (centres undefined)	10%[11.4 µM]	·	·	1%[11.5 µM]	·	3%[11.4 µM]
CC(C)CCN1CCc2nc(COc3ccccc3)c3c(c2C1)COC(C)C3 (centres undefined)	7%[11.4 µM]	·	·	0%[11.5 µM]	·	1%[11.4 µM]
COc1ccc(C(=O)N2CCC3(CCN(C)CC3)CC2)cc1	-10%	-13%	2.5e-08M*	0%	2.2e-08M*	4%
CCOC(=O)c1cnn(CC2CCCCC2)c1N	5%	18%	·	0%	·	-3%
CCCCNc1cc(C(=O)O)cc(S(N)(=O)=O)c1Oc1ccccc1	?	-6%[17.1 µM]	5.4e-08M*	-3%	4.9e-08M*	25µM*
COc1cc(C(c2sc3nc(C)nn3c2O)N2CC(C)CC(C)C2)cc(OC)c1OC (centres undefined)	-11%	10%	·	4%	·	1%
CCCCC(=O)N(Cc1ccc(-c2ccccc2-c2nn[nH]n2)cc1)C(C(=O)O)C(C)C (centres undefined)	·	·	·	0%	·	3%
O=Cc1ccc(CO)o1	-4%	1%	·	0%	·	-5%
c1ccc([C@@H]2CN3CCSC3=N2)cc1	-9%[25.6 µM]	3%[17.1 µM]	i	1%[25.7 µM]	i	-1%[25.6 µM]
CCOC(=O)c1cnc(-c2ccccc2)nc1N	10%	2%	i	-2%	i	-1%
